Results as given in PubChem BioAssay AID1159580 (chemical genetic matrix, 2015).
About 2,000 (36%) of roughly 5,500 compounds were called active. About 18% were inconclusive and are not listed. No stated cut-off is given here; in the data, active means normalized growth mostly below about 0.91 (no sharp cut-off); inconclusive means no clear call, values can overlap the other calls; inactive means mostly above about 0.92. The list shows a part of the results.

Test: chemical genetic growth profiling, strain panel (AID 1159580);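 further: tested at 20 µM; growth read once vehicle control cultures reached saturation at 30 °C; 1 = growth at the plate median or of vehicle wells; lower values mean less growth of the strain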
Settings: growth OD
[1] = S. cerevisiae deletion strains, locus YAL013W, strain DEP1, hits give low values
[2] = S. cerevisiae deletion strains, locus YBR229C, strain ROT2, hits give low values
[3] = S. cerevisiae deletion strains, locus YCL061C, strain MRC1, hits give low values
[4] = S. cerevisiae deletion strains, locus YDL101C, strain DUN1, hits give low values
[5] = S. cerevisiae deletion strains, locus YDL134C, strain PPH21, hits give low values
[6] = S. cerevisiae deletion strains, locus YDR150W, strain NUM1, hits give low values
[7] = S. cerevisiae deletion strains, locus YEL061C, strain CIN8, hits give low values
[8] = S. cerevisiae deletion strains, locus YGR078C, strain PAC10, hits give low values
[9] = S. cerevisiae deletion strains, locus YHR030C, strain SLT2, hits give low values
[10] = S. cerevisiae deletion strains, locus YHR087W, strain rtc3, hits give low values
[11] = S. cerevisiae deletion strains, locus YJL187C, strain SWE1, hits give low values
[12] = S. cerevisiae deletion strains, locus YJR043C, strain POL32, hits give low values
[13] = S. cerevisiae deletion strains, locus YJR075W, strain HOC1, hits give low values
[14] = S. cerevisiae deletion strains, locus YLR039C, strain RIC1, hits give low values
[15] = S. cerevisiae deletion strains, locus YLR058C, strain SHM2 (second series), hits give low values
[16] = S. cerevisiae deletion strains, locus YLR085C, strain ARP6, hits give low values
[17] = S. cerevisiae deletion strains, locus YLR262C, strain YPT6, hits give low values
[18] = S. cerevisiae deletion strains, locus YML094W, strain GIM5, hits give low values
[19] = S. cerevisiae deletion strains, locus YMR219W, strain ESC1, hits give low values
[20] = S. cerevisiae deletion strains, locus YNL153C, strain GIM3, hits give low values
[21] = S. cerevisiae deletion strains, locus YNL298W, strain CLA4 (second series), hits give low values
[22] = S. cerevisiae deletion strains, locus YNL322C, strain KRE1, hits give low values
[23] = S. cerevisiae deletion strains, locus YNR030W, strain Alg12, hits give low values
[24] = S. cerevisiae deletion strains, locus YPL055C, strain LGE1, hits give low values
[25] = S. cerevisiae deletion strains, locus YPL241C, strain CIN2, hits give low values
[26] = S. cerevisiae deletion strains, locus YPR135W, strain CTF4, hits give low values
[27] = S. cerevisiae strains, strain wild type, hits give low values
[28] = S. cerevisiae deletion strains, locus YMR263W, strain SAP30, hits give low values
[29] = S. cerevisiae deletion strains, locus YMR307W, strain GAS1, hits give low values

Measured: normalized growth

S=c1nccc(-c2ccc(Cl)cc2)[nH]1
active: [1] 0.881 | [2] 0.861 | [3] 0.84 | [4] 0.844 | [5] 0.882 | [7] 0.904 | [8] 0.831 | [12] 0.818 | S. cerevisiae deletion strains, locus YKL190W, strain CNB1, hits give low values 0.849 | [16] 0.413 | [19] 0.918 | [20] 0.895 | [21] 0.76 | [23] 0.694 | S. cerevisiae deletion strains, locus YOL006C, strain TOP1, hits give low values 0.36 | [24] 0.631 | [25] 0.748 | [26] 0.554 | [27] 0.882
inactive: [6] 1.04 | [9] 0.722 | [10] 0.912 | [11] 0.969 | [13] 0.949 | [14] 1.01 | [15] 0.957 | [17] 1.05 | [18] 0.879 | [22] 0.988

COC(=O)CSc1nc2ccc(Cl)cc2s1
inactive: [1] 0.964 | [2] 0.932 | [4] 0.906 | [6] 1.02 | [7] 0.96 | [8] 0.958 | [10] 0.942 | [11] 0.949 | [12] 0.977 | [13] 0.955 | [14] 0.842 | [17] 0.891 | [18] 0.901 | [19] 0.962 | [28] 1 | [29] 1.15 | [20] 0.962 | [21] 0.877 | [22] 0.959 | [23] 0.975 | [24] 0.92 | [26] 0.685
active: [9] 0.491 | [15] 0.932 | [16] 0.744 | [25] 1.18 [resistant]

COC(=O)CSc1ncnc2c(C)csc12
inactive: [1] 0.989 | [2] 0.998 | [4] 0.959 | [5] 0.973 | [6] 0.948 | [7] 0.978 | [8] 0.988 | [9] 0.802 | [10] 0.998 | [12] 0.973 | [13] 0.974 | [14] 0.958 | [15] 0.995 | [16] 0.9 | [17] 0.985 | [18] 0.949 | [19] 1 | [28] 0.981 | [29] 0.903 | [20] 0.994 | [21] 0.945 | [22] 1 | [23] 0.981 | [24] 0.953 | [25] 0.986 | [26] 0.818

O=C1NN=C2C3CC4CC12CC1(C3)C(=O)NN=C41
inactive: [1] 0.992 | [2] 0.999 | [4] 1 | [5] 1.01 | [6] 1 | [7] 0.997 | [8] 1.01 | S. cerevisiae deletion strains, locus YGR229C, strain SMI1, hits give low values 1 | [9] 1.03 | [10] 0.974 | [12] 1.02 | [13] 1.02 | [14] 1.05 | [15] 1 | [16] 0.989 | [17] 1.03 | [18] 0.974 | [19] 1 | [28] 0.974 | [20] 1.02 | [21] 0.983 | [22] 1.02 | [23] 0.978 | [24] 0.981 | [25] 0.998 | [26] 1.01 | [27] 0.999

C=CC1C2=CCOC(=O)C2=COC1OC1OC(CO)C(O)C(O)C1O (stereo not given)
inactive: S. cerevisiae deletion strains, locus YAL021C, strain ccr4, hits give low values 1.02 | S. cerevisiae deletion strains, locus YAL026C, strain drs2, hits give low values 1.02 | S. cerevisiae deletion strains, locus YAL030W, strain snc1, hits give low values 1.02 | S. cerevisiae deletion strains, locus YBL061C, strain skt5, hits give low values 1.01 | S. cerevisiae deletion strains, locus YBR009C, strain hhf1, hits give low values 1.02 | S. cerevisiae deletion strains, locus YBR023C, strain chs3, hits give low values 1.01 | S. cerevisiae deletion strains, locus YBR171W, strain sec66, hits give low values 1.02 | S. cerevisiae deletion strains, locus YBR231C, strain swc5, hits give low values 1.02 | S. cerevisiae deletion strains, locus YBR279W, strain paf1, hits give low values 1.01 | S. cerevisiae deletion strains, locus YCL011C, strain gbp2, hits give low values 1.02 | S. cerevisiae deletion strains, locus YCL016C, strain dcc1, hits give low values 1.01 | [3] 1.02 | S. cerevisiae deletion strains, locus YCL069W, strain vba3, hits give low values 1.02 | S. cerevisiae deletion strains, locus YCR088W, strain abp1, hits give low values 1.02 | S. cerevisiae deletion strains, locus YDL005C, strain med2, hits give low values 1.01 | S. cerevisiae deletion strains, locus YDL040C, strain nat1, hits give low values 1.02 | S. cerevisiae deletion strains, locus YDR001C, strain nth1, hits give low values 1.02 | S. cerevisiae deletion strains, locus YDR069C, strain doa4, hits give low values 1.02 | S. cerevisiae deletion strains, locus YDR137W, strain rgp1, hits give low values 1.08 | S. cerevisiae deletion strains, locus YDR159W, strain sac3, hits give low values 1.02 | S. cerevisiae deletion strains, locus YDR195W, strain ref2 1.01 | S. cerevisiae deletion strains, locus YDR297W, strain sur2, hits give low values 1.02 | S. cerevisiae deletion strains, locus YDR334W, strain swr1, hits give low values 1.02 | S. cerevisiae deletion strains, locus YDR335W, strain msn5, hits give low values 1.02 | S. cerevisiae deletion strains, locus YDR392W, strain spt3, hits give low values 1.02 | S. cerevisiae deletion strains, locus YEL003W, strain gim4, hits give low values 1.02 | S. cerevisiae deletion strains, locus YEL037C, strain rad23, hits give low values 1.02 | S. cerevisiae deletion strains, locus YEL061C, strain CIN8 (second series), hits give low values 1.03 | S. cerevisiae deletion strains, locus YER015W, strain faa2, hits give low values 1.01 | S. cerevisiae deletion strains, locus YER016W, strain bim1, hits give low values 1.02 | S. cerevisiae deletion strains, locus YER111C, strain swi4, hits give low values 1.01 | S. cerevisiae deletion strains, locus YER155C, strain BEM2 (second series), hits give low values 1.05 | S. cerevisiae deletion strains, locus YFR010W, strain ubp6, hits give low values 1.03 | S. cerevisiae deletion strains, locus YGL167C, strain pmr1, hits give low values 1.02 | S. cerevisiae deletion strains, locus YGL173C, strain kem1, hits give low values 1.02 | S. cerevisiae deletion strains, locus YGL227W, strain vid30, hits give low values 1.03 | S. cerevisiae deletion strains, locus YGL240W, strain doc1, hits give low values 1.02 | S. cerevisiae deletion strains, locus YGL253W, strain hxk2, hits give low values 1.03 | S. cerevisiae deletion strains, locus YHR013C, strain ard1, hits give low values 1.04 | S. cerevisiae deletion strains, locus YHR027C, strain rpn1, hits give low values 1.02 | S. cerevisiae deletion strains, locus YHR142W, strain chs7, hits give low values 1.04 | S. cerevisiae deletion strains, locus YJL092W, strain hpr5, hits give low values 1.01 | S. cerevisiae deletion strains, locus YJL095W, strain BCK1 (second series), hits give low values 1.02 | S. cerevisiae deletion strains, locus YJL115W, strain asf1, hits give low values 1.03 | S. cerevisiae deletion strains, locus YJL129C, strain trk1, hits give low values 1.04 | S. cerevisiae deletion strains, locus YJL154C, strain vps35, hits give low values 1.01 | S. cerevisiae deletion strains, locus YJL164C, strain tpk1, hits give low values 1.02 | S. cerevisiae deletion strains, locus YJL166W, strain qcr8, hits give low values 1.02 | [11] 1.02 | S. cerevisiae deletion strains, locus YKL160W, strain elf1, hits give low values 1.01 | S. cerevisiae deletion strains, locus YKR026C, strain gcn3, hits give low values 1.02 | S. cerevisiae deletion strains, locus YKR091W, strain srl3, hits give low values 1.02 | S. cerevisiae deletion strains, locus YLL001W, strain dnm1, hits give low values 1.02 | S. cerevisiae deletion strains, locus YLL026W, hits give low values 1.01 | S. cerevisiae deletion strains, locus YLL041C, strain sdh2, hits give low values 1.02 | S. cerevisiae deletion strains, locus YLR027C, strain aat2, hits give low values 1.01 | S. cerevisiae deletion strains, locus YLR221C, strain rsa3, hits give low values 1.02 | S. cerevisiae deletion strains, locus YLR258W, strain gsy2, hits give low values 1.01 | S. cerevisiae deletion strains, locus YLR262C, strain YPT6 (second series), hits give low values 1.03 | S. cerevisiae deletion strains, locus YLR320W, strain mms22, hits give low values 1.03 | S. cerevisiae deletion strains, locus YLR342W, strain FKS1, hits give low values 1 | S. cerevisiae deletion strains, locus YLR357W, strain rsc2, hits give low values 1 | S. cerevisiae deletion strains, locus YLR370C, strain arc18, hits give low values 1.03 | S. cerevisiae deletion strains, locus YLR384C, strain iki3, hits give low values 1.01 | S. cerevisiae deletion strains, locus YML120C, strain ndi1, hits give low values 1.02 | S. cerevisiae deletion strains, locus YMR058W, strain fet3, hits give low values 1.02 | S. cerevisiae deletion strains, locus YMR125W, strain sto1, hits give low values 1.03 | S. cerevisiae deletion strains, locus YMR129W, hits give low values 1.02 | S. cerevisiae deletion strains, locus YMR205C, strain PFK2, hits give low values 1.03 | S. cerevisiae deletion strains, locus YMR231W, strain pep5, hits give low values 1.03 | S. cerevisiae deletion strains, locus YNL071W, strain lat1, hits give low values 1.02 | S. cerevisiae deletion strains, locus YNL209W, strain ssb2, hits give low values 1.01 | S. cerevisiae deletion strains, locus YNL248C, strain rpa49, hits give low values 1.05 | S. cerevisiae deletion strains, locus YNL322C, strain KRE1 (second series), hits give low values 1.02 | S. cerevisiae deletion strains, locus YNR049C, strain mso1, hits give low values 1.01 | S. cerevisiae deletion strains, locus YOR001W, strain rrp6, hits give low values 1.01 | S. cerevisiae deletion strains, locus YOR070C, strain gyp1, hits give low values 1.02 | S. cerevisiae deletion strains, locus YOR080W, strain dia2, hits give low values 1.02 | S. cerevisiae deletion strains, locus YOR083W, strain WHI5, hits give low values 1.01 | S. cerevisiae deletion strains, locus YOR106W, strain vam3, hits give low values 1.02 | S. cerevisiae deletion strains, locus YOR265W, strain rbl2, hits give low values 1.01 | S. cerevisiae deletion strains, locus YOR270C, strain vph1, hits give low values 1.11 | S. cerevisiae deletion strains, locus YOR290C, strain snf2, hits give low values 1.02 | S. cerevisiae deletion strains, locus YPL051W, strain arl3, hits give low values 1.01 | S. cerevisiae deletion strains, locus YPL078C, strain atp4, hits give low values 1.04 | S. cerevisiae deletion strains, locus YPL106C, strain sse1, hits give low values 1.02 | S. cerevisiae deletion strains, locus YPL240C, strain hsp82, hits give low values 1
